Screen size: about 290,000 compounds; about 50 (0.02%) were called active. This is one part of a sample in which actives are shown more often than they occur. Measured potencies and affinities stand elsewhere. Unmarked numbers belong to inactive results.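 Rule for the calls: active = displacement of at least 50% at 20 µM, with a fluorescence ratio check between 0.3 and a set limit; inactive = the rest.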
Each molecule was assayed against E3 ubiquitin-protein ligase SIAH1 (Homo sapiens) (UniProt Q8IUQ4) (assay: Siah-1 peptide-binding antagonists, primary screen, biochemical, fluorescence polarization, rhodamine-plectin, uHTS (AID 1817;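 note: plate controls were Siah plus tracer with DMSO for no effect and tracer alone without Siah for full effect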)). Conditions: Siah-1 / rhodamine-plectin peptide fluorescence polarization; at 20 µM; hits give high values.
Chain of E3 ubiquitin-protein ligase SIAH1 (Homo sapiens) (Q8IUQ4 whole entry, looked up): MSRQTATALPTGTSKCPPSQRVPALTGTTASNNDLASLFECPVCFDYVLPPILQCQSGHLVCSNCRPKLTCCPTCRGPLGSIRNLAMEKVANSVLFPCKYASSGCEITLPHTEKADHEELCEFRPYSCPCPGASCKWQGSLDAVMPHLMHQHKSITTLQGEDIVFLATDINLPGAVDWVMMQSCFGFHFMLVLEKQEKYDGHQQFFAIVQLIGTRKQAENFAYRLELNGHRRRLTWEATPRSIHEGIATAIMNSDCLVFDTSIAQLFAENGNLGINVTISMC

Row | SMILES | displacement
1 | O=C(COC(=O)c1ccc2c(c1[N+](=O)[O-])C(=O)c1ccccc1C2=O)NC1CC1 | 76.3% (active)
2 | CCOc1ccc2noc3c2c1C(=O)c1ccccc1-3 | 37.3%
3 | O=C(N/N=C/c1cccnc1)c1ccc2c(c1)OCCO2 | -2.3%
4 | Nc1c(C(=O)NCc2ccco2)c2nc3ccccc3nc2n1CCc1ccc(F)cc1 | 2.1%
5 | CCOCCCNc1nc2c(C)cccn2c(=O)c1/C=C1\SC(=S)N(CC(C)C)C1=O | -1.2%
6 | Cc1ccc(N=Cc2sccc2C)cc1C | 1.9%
7 | Cc1ccc(-c2nnc(SCC(=O)NC(=O)Nc3ccc(C)cc3C)n2N)cc1 | 5.1%
8 | O=C(N1CCN(c2ccccc2F)CC1)C12CC3CC(CC(C3)C1)C2 | -8.1%
9 | Nc1c(O)ccc2c1C(=O)c1ccccc1C2=O | 14.9%
10 | CCN(CC)C(=O)c1ccc2c(c1[N+](=O)[O-])C(=O)c1ccccc1C2=O | 34.3%
11 | COc1cc2ncnc(NCc3ccccc3C)c2cc1OC | 4.9%
12 | CC(=O)c1ccc(NC(=O)CCNS(=O)(=O)c2ccccc2F)cc1 | -1.6%
13 | Cc1ccc(-n2ncc3c(NNC(=O)c4ccco4)ncnc32)cc1C | 3%
14 | COCCn1c(C)c(C(=O)O)sc1=S | 2.3%
15 | CC(C)CC(c1nnnn1C(C)C)N1CCN(c2cccc(Cl)c2)CC1 (stereo not given) | -5.9%
16 | COc1cccc(C(=O)N2CCN(Cc3ccccc3Br)CC2)c1 | 3.1%
17 | CC(=O)Nc1ccc(N=Cc2c(O)ccc3ccccc23)cc1 | -0.3%
18 | COc1ccc(-c2cc(C(=O)N3CCc4ccccc4C3)no2)cc1 | 0.3%
19 | CCOC(=O)CNC(=S)N(Cc1cccs1)C1CCCC1 | 0.7%
20 | O=C(NCc1ccco1)/C(=C\c1ccc(F)cc1)NC(=O)c1ccco1 | 5.4%

Row | SMILES | displacement
21 | O=C(COC(=O)c1ccc2c(c1Cl)C(=O)c1ccccc1C2=O)NC1CC1 | -3.3%
22 | Cc1cc(CN(C)C(=O)CC2C(=O)NCCN2Cc2ccc(-c3ccccc3)cc2)on1 (stereo not given) | -0.5%
23 | COCCNC(=S)N(CCc1c(C)[nH]c2ccc(C)cc12)Cc1ccco1 | 1.4%
24 | Cc1nc(N)sc1-c1csc(Nc2ccccc2)n1 | 3.2%
25 | OCCNC(=S)Nc1ccc2nsnc2c1 | -1.1%
26 | Cc1[nH]c2ccccc2c1C(=O)CSc1nc2ccccc2[nH]1 | -0.5%
27 | O=S(=O)(O)c1cccc(N=Nc2c(O)ccc3ccccc23)c1 | -4.3%
28 | CCOC(=O)c1nn(-c2cccc(OC)c2)c2nc(CC)c(C#N)c(=O)n12 | 12.2%
29 | O=C(NN1C(=O)C2CC=C(Cl)CC2C1=O)c1ccncc1 (stereo not given) | 69.4% (active)
30 | O=c1[nH]c(-c2ccccc2Cl)nc2c1sc(=S)n2-c1ccccc1 | 2.3%
31 | COc1ccccc1NC(=O)CN(Cc1ccco1)C(=O)c1ccc(-n2nc(C)cc2C)cc1 | -1.4%
32 | COc1ccccc1CN1CC(C(=O)N(C)Cc2ccc(C)o2)CCC1=O (stereo not given) | -3.9%
33 | O=[N+]([O-])c1cc(Br)c(O)c(C=Nc2ccc(N3CCOCC3)cc2)c1 | 41.8%
34 | Cc1cc(C)n2nnnc2c1C#N | 1.6%
35 | Cc1c(C)n(C(=O)CSc2nc3ccccc3[nH]2)c2ccccc12 | 51% (active)
36 | O=[N+]([O-])c1cc(Cc2ccccc2)cc(C=Nc2ccc(N3CCOCC3)cc2)c1O | 50% (active)
37 | COCCNC(=O)CSc1nc2cc(OC)c(OC)cc2c(=O)n1Cc1ccc(OC)cc1 | 0.2%
38 | Nc1ccc(-c2c3ccc(=O)cc-3oc3cc(O)ccc23)cc1C(=O)O | 3%
39 | C/C(=N\OC(=O)Nc1ccccc1)c1cnn(-c2cc(C(F)(F)F)cc(C)n2)c1C | 5.7%
40 | CCc1nc(Cl)c(C#N)c2c1CCCC2 | 3.8%
